34 compounds from PubChem BioAssay (EPA / NIEHS) can be followed below.

Activity calls are given as the source filed them. How the source made its calls, unless noted: active means hit-call score of the fitted dose curve at least 0.9, where 1 is the maximum; inconclusive means response in the unintended direction; inactive means score below 0.9.

Estrogen receptor (Homo sapiens), sequence (P03372 whole entry, looked up): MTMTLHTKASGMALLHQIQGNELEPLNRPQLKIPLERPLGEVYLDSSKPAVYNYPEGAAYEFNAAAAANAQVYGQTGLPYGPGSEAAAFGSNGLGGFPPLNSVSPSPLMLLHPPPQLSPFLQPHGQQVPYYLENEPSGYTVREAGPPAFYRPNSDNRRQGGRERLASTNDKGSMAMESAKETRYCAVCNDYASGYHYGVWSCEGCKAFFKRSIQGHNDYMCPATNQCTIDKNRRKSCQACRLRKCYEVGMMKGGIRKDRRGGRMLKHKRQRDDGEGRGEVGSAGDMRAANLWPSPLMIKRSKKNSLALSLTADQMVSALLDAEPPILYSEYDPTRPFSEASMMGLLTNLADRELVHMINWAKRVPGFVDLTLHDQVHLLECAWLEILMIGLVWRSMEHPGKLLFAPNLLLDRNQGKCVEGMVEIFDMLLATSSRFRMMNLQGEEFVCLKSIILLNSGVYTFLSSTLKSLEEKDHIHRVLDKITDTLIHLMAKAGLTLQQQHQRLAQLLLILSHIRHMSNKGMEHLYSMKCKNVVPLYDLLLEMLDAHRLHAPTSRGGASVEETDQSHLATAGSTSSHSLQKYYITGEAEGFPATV
Estrogen receptor beta (Homo sapiens), sequence (Q92731 whole entry, looked up, the tested form may be a part): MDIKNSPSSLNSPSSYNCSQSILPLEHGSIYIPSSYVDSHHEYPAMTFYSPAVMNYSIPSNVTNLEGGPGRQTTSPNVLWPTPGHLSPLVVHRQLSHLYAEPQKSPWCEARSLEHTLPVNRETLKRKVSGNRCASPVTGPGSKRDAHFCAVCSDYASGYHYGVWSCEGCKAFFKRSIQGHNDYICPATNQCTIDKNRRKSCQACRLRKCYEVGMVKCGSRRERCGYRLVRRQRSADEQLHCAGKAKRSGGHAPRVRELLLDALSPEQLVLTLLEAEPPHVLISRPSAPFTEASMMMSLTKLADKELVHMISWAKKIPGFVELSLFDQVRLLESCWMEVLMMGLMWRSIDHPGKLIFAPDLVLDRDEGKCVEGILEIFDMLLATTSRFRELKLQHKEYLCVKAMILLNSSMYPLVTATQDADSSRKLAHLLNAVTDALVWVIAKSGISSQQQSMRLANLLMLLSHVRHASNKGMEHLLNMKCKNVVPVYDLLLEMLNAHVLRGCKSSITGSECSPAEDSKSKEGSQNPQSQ

The target of the first assay is Estrogen receptor beta (Homo sapiens) (UniProt Q92731). Description: OT_ER_ERbERb_1440: Odyssey Thera (OT) 24-hour HEK293T Protein-Complementation Assay for Estrogen Receptor-beta/-beta Homodimer (AID 2283380).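 Further: fluorescence gain from ER beta LBD homodimer complementation read by laser scanning cytometry; scored as signal increase over DMSO baseline for both agonists and antagonists.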 The gist of the method:
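Fluorescence increase, nuclear for agonists or whole-cell for antagonists, relative to DMSO vehicle, quantified by laser scanning cytometer after fixation and Draq5 staining. Readout from 24 h treatment of HEK293T cells carrying complementation-paired ER beta LBD (aa 310-547).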
Turning to `[As]#[In]`, the result was inactive.
The same measure, in the same setting: the value for `OCCOCCO` was “inactive”; that for `O=P(OCCCl)(OCCCl)OCCCl` was “inactive”.
Regarding `c1ccc(NNc2ccccc2)cc1`, the outcome was inactive.
For `CN(C)c1ccccc1`, the compound was called inactive.
With `CC(O)CCO` (configuration not stated), the result was inactive.
`CN(C)C(=O)Nc1ccc(Cl)cc1`: the call was inactive.
On to `Clc1ccccc1Cl`, for which the AC50 was 7.71 µM (active).
For `OCCCl`, the result was inactive.
For `ClCCOCCCl`, the compound was called inactive.
`O=[N+]([O-])c1ccc(Oc2ccc(Cl)cc2Cl)cc1`: the compound was called inactive.
Same read-out and setting: the value for `CCN(CC)CCO` was “inactive”.
The same measure, in the same setting: the value for `CCCCCCCCCCCCCN1CC(C)OC(C)C1` (configuration not stated) was “inactive”.
Take `CC(C)(C)OOC(C)(C)CCC(C)(C)OOC(C)(C)C`: the compound was called inactive.
For the compound `CC(C)COC(=O)c1ccccc1C(=O)OCC(C)C`, the outcome was inactive.
As to `CN(C)c1ccc(C(=O)c2ccc(N(C)C)cc2)cc1`, the result was inactive.
For `Nc1cc(Cl)cc(C(=O)O)c1Cl`, the result was inactive.
Turning to `Clc1ccc(C(c2ccc(Cl)cc2)C(Cl)(Cl)Cl)cc1`, the AC50 is 29.1 µM (active).
`OCCCBr`: the result was inactive.
With `CS(=O)(=O)NC(=O)c1cc(Oc2ccc(C(F)(F)F)cc2Cl)ccc1[N+](=O)[O-]`, the compound was called inactive.
For the compound `Clc1ccc(Cl)c(Cl)c1`, the result was inactive.
Consider `[O-][Cl+]O`, for which the result was inactive.
In the case of `Nc1ccc(Oc2ccc(N)cc2)cc1`, the compound was classed as inactive.
Turning to `ClC1=C(Cl)C2(Cl)C3C(Cl)C=CC3C1(Cl)C2(Cl)Cl` (configuration not stated), the outcome was inactive.
Consider `N#CC(Br)Br`, for which the compound was classed as inactive.
As for `c1ccc2c(c1)oc1ccccc12`, the outcome was inactive.
Take `Oc1ccc2ccc3cccc4ccc1c2c34`: the AC50 is 12 µM (active).
Turning to `Cc1ccc([N+](=O)[O-])cc1`, the compound was classed as inactive.

A further assay addresses Estrogen receptor (Homo sapiens) (UniProt P03372). Put plainly: OT_ERa_GFPERaERE_0480: Odyssey Thera (OT) 8-hour HeLa Transcription Induction Assay for Estrogen Receptor (AID 2283381; active means hit-call score of the fitted dose curve at least 0.9, where 1 is the maximum; inactive means score below 0.9). The gist of the method: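 HeLa cells dosed with compound and imaged by fluorescence microscopy at 8 h; GFP induction from an ERE reporter quantified by high-content image analysis and fitted as gain of signal against DMSO baseline.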
For `OCCOCCO`, the result was inactive.
For the compound `Brc1ccc(Oc2ccccc2)cc1`, the compound was classed as inactive.
Still for that read-out and setting: the result for `Cn1cc(-c2ccccc2)c(=O)c(-c2cccc(C(F)(F)F)c2)c1` reads “inactive”.
In the case of `CCC12COCN1COC2`, the compound was classed as inactive.
As to `COc1cc(C=O)cc2c1[C@H](COC(N)=O)[C@]1(OC(C)=O)ON2C[C@H]2[C@@H]1N2C(C)=O`, the call was inactive.
With `Clc1ccc(C(c2ccc(Cl)cc2)C(Cl)Cl)cc1`, the half-maximal activity concentration (AC50) was 12.2 µM (active).
Take `CCCCCCCCCCCCCN1CC(C)OC(C)C1` (configuration not stated): the compound was classed as inactive.
Turning to `CC(C)COC(=O)c1ccccc1C(=O)OCC(C)C`, the AC50 is 13.7 µM (active).
With `CCOc1cccc(C2(N3CCN(c4ccccc4)CC3)CCC(C)CC2)c1` (configuration not stated), the outcome was inactive.
The same measure, in the same setting: the result for `OCCCBr` reads “inactive”; that for `[O-][Cl+]O`, “inactive”; that for `ClC1=C(Cl)C2(Cl)C3C(Cl)C=CC3C1(Cl)C2(Cl)Cl` (configuration not stated), “inactive”.
For `N#CC(Br)Br`, the compound was called inactive.
Same read-out and setting: the value for `Cc1ccc([N+](=O)[O-])cc1` was “inactive”.

By AC50 is commonly meant the midpoint of the concentration-response curve, whichever way the signal moves.
